EWS-Fli block – blocks EWS/Fli oncoprotein-driven transcription | A673 NR0B1-luciferase reporter, viability-normalised | inhibition, % at 12.6 µM | 0.67% of 350,000 active | AID 651661;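 active = mean inhibition of at least 50% after viability correction, with every replicate also passing that limit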;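 note: firefly luciferase signal divided by Alamar Blue viability fluorescence both relative to DMSO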
TWEAK Fn14 block – TWEAK-Fn14 signaling inhibition; TWEAK-stimulated Fn14 reporter cells, luciferase luminescence, 8 h; inhibition, % at 10 µM; 2% of 360,000 active; in the data active = inhibition above about 50%
PAX8 reporter – inhibitors of PAX8 transcriptional activity in RMG-I cells. 1.2% of 360,000 active. inhibition, % at 12.6 µM. RMG-I TPO-luciferase reporter, SteadyGlo, 24 h;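 active = mean replicate inhibition at least 60% with every replicate also reaching 60%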;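 note: luciferase light reporting Pax8 driven TPO promoter activity; plate controls were median of neutral control wells for no effect and mitoxantrone controls for full effect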
EBV LMP1 NFkB – Epstein-Barr LMP1 NF-kappaB reporter inhibition; inhibition, % at 12.5 µM; AID 504558; 0.69% of 350,000 active; LMP1-induced NF-kappaB luciferase reporter cells, luminescence; in the data active = inhibition above about 41%;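 note: 0% = neutral control wells and 100% = reference inhibitor control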
LGR2 antag – inhibitors of bursicon-induced Drosophila LGR2 receptor cAMP signaling. AID 720647. HEK293 LGR2, CRE-luciferase, bursicon-stimulated, 4 h. 0.35% of 380,000 active. inhibition, % at 9.99 µM;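 active = drop in luminescence signal, shown as inhibition above about 50% in the replicate tests, limit read from the data, passing the limit was not always enough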;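 note: agonist challenge used bursicon conditioned medium at about half maximal strength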
TROY NFkB inh – blocks TROY-dependent signaling in reporter cells; Q293 LMP1-TROYcd NF-kB luciferase reporter, 4 h; inhibition, % at 10 µM; 0.98% of 360,000 active; AID 1347056;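 active = compounds whose plate-normalised and pattern-corrected inhibition of the luciferase reporter signal at the single screening dose is 50% or more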
* marks the source's active call; other numbers are inactive results; ? = inconclusive; / = no result given; ! = not confirmed by another sample. The list is not random: actives were taken first. Their share in the collection is about 3.2%.

SMILES	EWS-Fli block	TWEAK Fn14 block	PAX8 reporter	EBV LMP1 NFkB	LGR2 antag	TROY NFkB inh
Cc1ccc(-c2ccc3c(c2)O[C@@H](CN(C)C(=O)Nc2ccc(F)cc2)[C@H](C)CN([C@H](C)CO)S3(=O)=O)cc1	29	/	/	/	17	/
c1ccc(N2CCN(c3ncnc4scc(-c5cccs5)c34)CC2)cc1	/	64*	/	7	34	31
Cc1cccc(OCC(=O)Nc2cc(S(=O)(=O)N3CCCCC3)ccc2N2CCN(C)CC2)c1	15	15	-9	2	22	85*
O=C(O)/C=C/c1cnn(-c2ccccc2)c1	31	67*	12	12	59*	8
CC(C)N(C(C)C)S(=O)(=O)c1ccc(N2CCc3ccccc3C2)nc1	-81	58*	-139	-44	14	49
CN1CCN(c2ccc(S(=O)(=O)N3CCCCC3)cc2NC(=O)COc2cccc(Cl)c2)CC1	23	1	-1	12	5	-9
C[C@@H]1CN([C@@H](C)CO)C(=O)c2cccc(NC(=O)NC3CCCCC3)c2O[C@H]1CN(C)CC1CCCCC1	11	/	/	/	1	/
Cc1ccc(S(=O)(=O)NCC[C@@H]2CC[C@H](NC(=O)Nc3cccc(F)c3)[C@@H](CO)O2)cc1	6	/	0	/	24	/
CCC(=O)N1C[C@@H](C)[C@H](OC)CN(C)C(=O)c2cc(NS(C)(=O)=O)ccc2OC[C@@H]1C	-3	/	/	/	5	/
Cc1ccc(N=Nc2c(O)n(CN3CCOCC3)c3ccccc23)cc1	/	-33	/	-34	/	-66
COCC#Cc1ccc([C@@H]2[C@@H](CO)N3C(=O)CN(C(=O)Nc4ccc(F)cc4)C[C@@H]23)cc1	-5	/	-8	/	-10	/
CO[C@H]1CN(C)C(=O)c2cc(NS(=O)(=O)c3ccc(C)cc3)ccc2OC[C@H](C)N(C(=O)NC(C)C)C[C@@H]1C	2	/	/	/	30	/
Cc1ccc([C@H]2C[C@H](O)[C@@H](n3cc(-c4ccc(F)cc4)nn3)CN2Cc2cccs2)cc1	53*	41	57	8	8	19
CCC(=O)N1CCN(c2ccnc3cc(Cl)ccc23)CC1	9	-12	-7	24	5	14
C[C@H]1CN([C@@H](C)CO)S(=O)(=O)c2ccc(C#CC3CC3)cc2O[C@H]1CN(C)C	3	/	/	/	-11	/
O=C(N/N=C/C(Br)=C/c1ccccc1)c1n[nH]c2c1CCC2	/	5	/	-7	/	26
COc1cc(C#Cc2c(-c3cncn3C)n(C)c3ccc(-c4cc(OC)c(OC)c(OC)c4)cc23)cc(OC)c1	23	10	73*	-13	/	17
C[C@@H]1CN([C@@H](C)CO)C(=O)Cc2cc(NC(=O)C3CCCCC3)ccc2O[C@H]1CN(C)Cc1ccc(Cl)c(Cl)c1	9	/	95*	/	18	/
COC(=O)c1ccccc1NC(=O)c1ccc(COc2ccc(C)c(C)c2)o1	/	81*	/	5	/	/
O=C(Cc1ccc(F)cc1)Nc1nc(-c2ccc(F)c(F)c2)cs1	-24	45	-17	-4	21	75*
CC(=NNC(=S)N1CCN(C2CCCCCC2)CC1)c1ccccn1	48	-8	94*	16	-18	-2
Cc1ccc(S(=O)(=O)Nc2ccc3c(c2)C(=O)N([C@@H](C)CO)C[C@H](C)[C@@H](CN(C)C(=O)CCCN(C)C)OCCCC[C@H](C)O3)cc1	-5	/	0	/	8	/
CC=Cc1ccc2n(c1=O)C[C@H]1[C@H](CO)[C@@H](C(=O)NCC3CC3)N(C(C)=O)[C@@H]21 (mixture of isomers)	-17	/	/	/	-10	/
CCN(c1ccccc1)S(=O)(=O)c1cccc(C(=O)OCC(=O)c2c(N)n(C)c(=O)n(C)c2=O)c1	5	1	2	3	1	11
O=C(CCCN1C(=O)/C(=C/c2ccccc2)SC1=S)Nc1cccc(O)c1	4	30	66*	8	7	0
SMILES	EWS-Fli block	TWEAK Fn14 block	PAX8 reporter	EBV LMP1 NFkB	LGR2 antag	TROY NFkB inh
CC(C)N(C(=O)COC(=O)c1ccccc1C(=O)c1ccc(Cl)c([N+](=O)[O-])c1)C(C)C	?	35	36	-6	94*	74*
CCN1CCN(c2ccc(S(=O)(=O)N3CCCCC3)cc2NC(=O)/C=C/c2ccc([N+](=O)[O-])cc2)CC1	57*	-5	41	7	1	-14
O=C(NNC(=O)c1cc(-c2ccccc2)nc2ccccc12)Nc1cccc(Cl)c1	/	39	/	2	/	69*
O=C(/C=C/c1cccc([N+](=O)[O-])c1)Nc1cc(C(=O)O)cc(C(=O)O)c1	6	4	-14	-17	-1	4
CCOC(=O)c1c(CSC(=N)N)n(-c2ccc(C)cc2)c2cc(Br)c(OC(C)=O)cc12	/	92*	?	-76	/	33
CCc1ccc(OCC(=O)O/N=C(\N)c2ccccn2)cc1	-68	-12	-141	/	-36	-30
C[C@@H]1CCCCO[C@@H](CN(C)Cc2ccc(Cl)c(Cl)c2)[C@@H](C)CN([C@H](C)CO)C(=O)c2cc(NC(=O)CCC(F)(F)F)ccc2O1	4	29	67*!	4	-3	36
COc1ccc2ccccc2c1/C=N/Nc1ccc(Cl)c(C(=O)O)c1	-57	1	-34	-11	9	-4
CC(C)NC(=O)N(C)C[C@@H]1Oc2ccc(NS(=O)(=O)c3ccc(Cl)cc3)cc2C(=O)N([C@@H](C)CO)C[C@@H]1C	-12	/	4	/	-13	/
O=C1/C(=C/c2ccccc2)CN(C(=O)CCN2CCOCC2)C/C1=C\c1ccccc1	65*	100*	-19	-35	103*	22
COc1ccc(NC(=O)Nc2cccc3c2O[C@@H](CN(C)CC2CC2)[C@H](C)CN([C@@H](C)CO)C3=O)cc1	-22	/	-45	/	-6	/
C[C@@H]1CCCCO[C@@H](CN(C)CC2CC2)[C@H](C)CN([C@@H](C)CO)C(=O)c2cc(NC(=O)Nc3ccc(C(F)(F)F)cc3)ccc2O1	6	/	23	/	9	/
Cc1cc(C)n(-c2nc(N(c3ccccc3)c3ccccc3)nc(-n3nc(C)cc3C)n2)n1	/	106*	/	16	/	10
COc1ccc(NC(=S)N(CCCN2CCOCC2)Cc2ccccn2)cc1	4	38	11	3	4	-24
O=[N+]([O-])c1ccc(O)c(N=Cc2sc3ccccc3c2O)c1	-8	76*	-2	-20	0	76*
C[C@@H]1CCCCO[C@H](CN(C)Cc2ccc(Cl)c(Cl)c2)[C@@H](C)CN([C@@H](C)CO)C(=O)c2cc(NC(=O)Cc3ccccc3)ccc2O1	-2	/	96*	/	-9	/
COc1ccc(NC(=O)N2CCCCN3[C@H](C2)[C@@H](c2ccc(C#Cc4ccccc4)cc2)[C@@H]3CO)cc1	-10	/	92*	/	/	/
CCOC(=O)c1sc(N(Cc2ccccc2)C(=O)CCl)nc1C	57*	-36	-52	1	-6	0
C[C@H](CO)N1C[C@H](C)[C@@H](CN(C)Cc2ccc(F)cc2)Oc2ncc(-c3ccncc3)cc2C1=O	-2	/	/	/	-30	/
Cn1c(-c2ccc(F)c(F)c2)cc2onc(-c3ccccc3)c2c1=O	-76	9	-221	-38	/	-6
C[C@H]1CN([C@@H](C)CO)C(=O)c2c(c3ccccc3n2C)-c2ccccc2CO[C@@H]1CN(C)Cc1ccc(-c2ccccc2)cc1	3	/	82*	/	23	/
O=C(Nc1ccccc1C(=O)NCCCN1CCOCC1)c1ccc(F)cc1F	2	4	9	4	11	14
CC1(c2nnnn2-c2ccc3c(c2)OCCO3)CCC(=O)N1C1CCN(Cc2ccccc2)CC1 (configuration not stated)	13	80*	1	/	8	50
C[C@H]1CN([C@@H](C)CO)C(=O)c2cc(NC(=O)c3ccncc3)ccc2O[C@H]1CN(C)C(=O)Nc1ccc(C(F)(F)F)cc1	-3	/	0	/	-15	/

Compound activity as filed in PubChem BioAssay.
